Screening data: PubChem BioAssay, National Center for Advancing Translational Sciences (NCATS)
ALDH1A1 block: inhibitors of human aldehyde dehydrogenase 1A1; P00352; Purified ALDH1A1, NADH fluorescence, propionaldehyde substrate; Potency, µM (top dose mostly 75.3 µM), most hits filed as inhibitors; hit rate 7.3% among 220,000; active = well fitted inhibition curve with a large enough effect, not every such curve was filed as active; inconclusive = small, poorly fitted or top-dose-only effect, or another doubt; inactive = no such curve, though single readings can be large or run the other way
HttQ103 aggreg: inhibitors of mutant huntingtin aggregate formation in PC12 cells | PC12 HttQ103-GFP aggregates, Acumen cytometry, 40 h | Potency, µM (series often up to 46.1 µM), hits mostly inhibitors | hit rate 1.1% among 220,000; also: nearly all actives have a fitted effect of over 60% in size
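Steps: seed 1500 PC12 HTTQ103-GFP cells/well; add tebufenozide, 100 nM final; add compound titration; add ATPLite reagent; quantify GFP aggregates by laser scanning cytometry.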
HPGD block: blocks human HPGD enzyme activity; P15428; purified HPGD, NADH fluorescence kinetic, PGE2 substrate; Potency, µM, hits mostly inhibitors; hit rate 4.3% among 150,000; active = well fitted inhibition curve with a large enough effect, not every such curve was filed as active; inconclusive = small, poorly fitted or top-dose-only effect, or another doubt; inactive = no such curve, though single readings can be large or run the other way
Target sequence (P15428 whole entry, looked up): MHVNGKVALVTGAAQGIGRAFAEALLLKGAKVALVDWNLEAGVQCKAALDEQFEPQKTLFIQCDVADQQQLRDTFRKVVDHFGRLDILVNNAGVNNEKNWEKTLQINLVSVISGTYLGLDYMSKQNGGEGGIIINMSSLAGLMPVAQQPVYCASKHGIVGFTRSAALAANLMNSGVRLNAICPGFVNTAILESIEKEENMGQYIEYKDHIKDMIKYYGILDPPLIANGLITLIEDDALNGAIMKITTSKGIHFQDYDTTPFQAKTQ
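NADH formation kinetics: reaction with 30 uM PGE2 and 1 mM NAD+ (final), 20 nM enzyme, Tris-HCl pH 8 with Tween 20, after 15 min compound preincubation at room temperature. Fluorescence change, last versus first of five reads.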
HTT cytoprotect: protects HTT-Q103 PC12 cells, measured by ATP. PC12 HTT-Q103 induced, cytoprotection, ATP luminescence, 40 h. Potency, µM (highest dose often 56.4 µM), usual class: activators. hit rate 0.14% among 230,000; also: nearly all actives have a fitted effect of over 45% in size
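Quantitative HTS on tebufenozide-induced (100 nM) PC12 cells expressing HTTQ103 exon 1–GFP; compounds tested as a concentration series; survival measured via cellular ATP.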
IMPase Li cell: membrane-permeable IMPase blocker, potentiated with lithium; CHO-M1 cells, IP1 TR-FRET (IP-One), carbachol + lithium; Potency, µM (titrated, usually from 59.4 µM), most hits filed as inhibitors; hit rate 0.35% among 210,000; AID 1457;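 also: IP1 builds up when IMPase is blocked and the TR-FRET signal falls; nearly all actives have a fitted effect of over 50% in size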
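Test compounds were applied to CHO-M1 cells previously cultured for 16–30 h at 2000 per well. A small lithium amount accompanied them; after 30 min at 37C, IP1 was quantified by TR-FRET.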
IMPase inh: membrane-permeable compound that blocks inositol monophosphatase; 120,000 tested, under 10 active; CHO-M1 cells, IP1 accumulation, HTRF TR-FRET ratio; AID 901; inhibition (IP1 accumulation), % at 46.1 µM; P97697; active = well fitted curve in the direction sought with a large enough effect in the signal ratio, not every such curve was filed as active; inconclusive = small, poorly fitted or top-dose-only effect, or a change in a side signal; inactive = no such curve, though single readings can be large or run the other way; the % refers to the signal ratio;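 also: cells stimulated with carbachol in lithium chloride buffer; higher means more IMPase inhibition seen as more IP1 and lower FRET ratio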
Target sequence (P97697 whole entry, looked up): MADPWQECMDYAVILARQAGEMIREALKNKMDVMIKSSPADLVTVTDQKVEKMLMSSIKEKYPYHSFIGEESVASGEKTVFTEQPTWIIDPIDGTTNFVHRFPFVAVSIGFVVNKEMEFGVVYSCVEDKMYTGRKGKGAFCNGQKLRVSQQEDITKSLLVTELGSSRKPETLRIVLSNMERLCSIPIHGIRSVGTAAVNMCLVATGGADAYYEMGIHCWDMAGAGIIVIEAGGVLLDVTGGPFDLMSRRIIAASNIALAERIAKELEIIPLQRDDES
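Seeded CHO-M1 cells were dosed with compound at up to 46 uM, stimulated with carbachol for 30 min, then lysed in IP-One detection reagents. Higher IP1 lowers the TR-FRET signal.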
A number is an active result; 0 = inactive; ? = inconclusive; - = no result shown; [ ] = another dose, or the depositor's remark. Compounds with a hit are over-represented: about 9.4% of the library has one in this group of screens. Unless noted, calls follow the shape of the dose curve; as a rule, active = well fitted curve in the direction sought with a large enough effect; inconclusive = small, poorly fitted or top-dose-only effect, or another doubt; inactive = no such curve, though single readings can be large; an effect the other way counts as inactive or inconclusive.

SMILES	ALDH1A1 block	HttQ103 aggreg	HPGD block	HTT cytoprotect	IMPase Li cell	IMPase inh
Cc1ccccc1C(=O)Nc1sc(C)c(C)c1C(=O)c1ccccc1	?	0	32µM	0	0	0
CCn1c2ccc(C)cc2c2nnc(SCCN3CCOCC3)nc21	25µM	0[9.22 µM]	-	0[10 µM]	0	-
Cn1c(=O)c2c(nc(N3CCOCC3)n2Cc2ccccc2)n(C)c1=O	-	-	-	-	-	0
COCCOC(=O)C1=C(C)OC(N)=C(C#N)C1c1ccc2c(c1)OCO2 (stereo not drawn)	12.6µM	?	31.6µM	0	0	0
COc1ccc(C2=NN(C(N)=S)C(c3ccccc3)C2)cc1 (stereo not drawn)	7.51µM	0	-	0	0	-
O=C(COc1ccccc1)N1CCN(c2ncnc3c2cnn3-c2ccccc2)CC1	7.1µM	?	0	0[10 µM]	0	0
O=C1CCCC(C(C(=O)OCc2ccccc2)C(=O)OCc2ccccc2)C1 (stereo not drawn)	0	-	0	?	0	-
Cc1cc(-c2ccccc2)n(-c2cc(N/N=C/c3ccccc3O)ncn2)n1	0	8.91µM	0	0[10 µM]	0	-
Cc1nn(Cc2ccc(Cl)cc2)c(C)c1N	0	0	0	0[10 µM]	0	0[0.0738 µM]
O=C(c1cc(F)c(F)cc1Cl)N1CCCCC1	0	0	5.6µM	0	0	0
CCn1c(=O)c2cc(C(=O)N(C)c3ccc(OC)cc3OC)sc2c2ccccc21	0	0[9.22 µM]	-	0[10 µM]	-	-
Cc1nc(N2N=C3/C(=C/c4ccc(F)cc4)CCCC3C2c2ccc(F)cc2)sc1C(=O)N(C)C (stereo not drawn)	?	?	?	0	0	0
c1ccc2c(-c3nnc4n3CCCCC4)c[nH]c2c1	0	?	25µM	0[10 µM]	0	0
O=C(O)c1ccccc1C(=O)NCC(O)COc1ccc(Cl)cc1 (stereo not drawn)	-	0[9.22 µM]	-	0[10 µM]	-	-
CCc1ccc(NCCC(=O)c2ccc(Cl)cc2)cc1	1.6µM	0	0	0	0	0
Cn1c(=S)[nH]c2c(c1=O)C(C)(C)Cc1ccccc1-2	8.9µM	0	-	0	1.4µM	-
N#CC1=C(SCC(=O)NCc2ccccc2)NC(=O)CC1c1ccco1 (stereo not drawn)	8.9µM	0	0	0[10 µM]	0	0[1.84 µM]
Cc1ccc(S(=O)(=O)c2nc(C(C)(C)C)oc2N2CCOCC2)cc1	10µM	0	0	0[10 µM]	0	0
C[C@]12C=CC(=O)C=C1CC[C@@H]1[C@H]3C[C@@H](O)[C@](O)(C(=O)CO)[C@@]3(C)C[C@H](O)[C@]12F	0	-	0	0	0	0
Cc1cccc(-c2cccc(-c3cc(=O)oc4cc5c(cc34)OCO5)c2)c1	?	-	?	0	0	-
CCOC(=O)c1c(C)oc(NC(=O)COc2ccc(Cl)cc2C)c1C#N	?	0	31.6µM	0	0	0
COc1ccc(C(=O)N2CCN(c3cccc(Cl)c3)CC2)cc1	0	0	0	0[10 µM]	0	0
COc1ccc(NC(=O)c2sc(SC)nc2N)cc1	0	-	0	0[10 µM]	0	0
CC(=O)N1CCN(c2ccccc2NC(=O)c2ccc(-c3cccc([N+](=O)[O-])c3)o2)CC1	14.1µM	0	-	0	0	-
CC(=O)c1cccc(NC(=O)CCCSc2nc(-c3ccco3)cc(C(F)(F)F)n2)c1	-	-	-	-	-	0
SMILES	ALDH1A1 block	HttQ103 aggreg	HPGD block	HTT cytoprotect	IMPase Li cell	IMPase inh
CCC(CO)Nc1ccc(-c2nn(C)c(=O)c3ccccc23)cc1[N+](=O)[O-] (stereo not drawn)	1.4µM	0[9.22 µM]	-	0[10 µM]	0	-
COc1cc(NC(=S)NC(C)(C)C)c(OC)cc1Cl	?	0	-	0[10 µM]	0	-
O=C(COC(=O)c1cc(S(=O)(=O)N2CCOCC2)ccc1Cl)Nc1ccc2c(c1)OCO2	?	0	0	0[10 µM]	0	0
CCOC(Cn1c(SCc2cc(C(C)=O)ccc2OC)nc2ccccc2c1=O)OCC	?	0	-	0[10 µM]	-	0
Cn1nnnc1SCC1=C(C(=O)O)N2C(=O)C(NC(=O)C(O)c3ccccc3)C2SC1 (stereo not drawn)	?	-	?	0	0	-
O=C(NC1CCCC1)c1cc(COc2ccc3ncccc3c2)on1	-	0[9.22 µM]	-	?	-	-
C=CCNC(=S)/C(=C(\[O-])c1ccc(Cl)cc1)[n+]1ccccc1	14µM	0[9.22 µM]	-	0[10 µM]	-	-
CC(C)NCC#CCOc1ccc(Cl)cc1	2.38µM	0[9.22 µM]	-	0	0	-
CCCC(=O)NC(=S)Nc1ccc(Cl)cn1	25.1µM	0	0	0	0	0
CCOc1ncccc1C(=O)Nc1nnc(C(CC)CC)s1	4.47µM	0	-	0	0	-
CC(C)CNC(=O)[C@H](Cc1ccccc1)NC(=O)c1ccco1	39.8µM	0	0	0	0	0
CCc1nc2c(nnn2Cc2ccc(F)cc2)c(=O)[nH]1	0	0	14.1µM	0	0	0
COc1cc2c(cc1OC)CN(c1nc(-c3cccnc3)nc3ccccc13)CC2	?	0	-	?	0	-
Cc1cc(C(C#N)c2ccccc2F)n2ncnc2n1 (stereo not drawn)	16µM	0[9.22 µM]	-	0[10 µM]	0	-
CCN(CC)S(=O)(=O)c1ccc(S(=O)(=O)Nc2cc3c(cc2C(C)=O)OCO3)cc1	3.16µM	0	-	0[10 µM]	-	0
CCc1cc[n+](/C(C(=S)Nc2cccc(C)c2)=C(/[O-])c2ccc(C)c([N+](=O)[O-])c2)cc1	?	0	0	0[10 µM]	0	0
COc1ccccc1O	0	0	0	0	0	-
CS(=O)(=O)N1CCC2(CCCN(c3ccccn3)C2)CC1	?	-	?	0	0	-
C=CCn1c(SCC(=O)NCCCC(=O)OCC)nc2scc(-c3ccco3)c2c1=O	?	0	-	0[10 µM]	0	-
O=C(Nc1ccccc1)C1=C[C@H](c2ccc3c(c2)OCO3)C[C@H](OCc2ccc(CO)cc2)O1	28µM	0[9.22 µM]	-	0[10 µM]	0	-
CC(C)CN1C(=O)c2ccc(NC(=O)c3cccs3)cc2C1=O	?	0	?	0	0	0
COC1=CC(=O)C(C(=O)c2ccccc2)=CC1=O	?	-	4.47µM	-	0	-
Cc1ccc(C)c(NC(=O)c2sc(Cl)nc2C)c1	0	0	0	0[10 µM]	0	-
CCCn1c(-c2ccc(F)cc2)nc2c(NCC3CCN(C)CC3)nc(C)nc21	?	-	?	0	0	-
O=C(O)Cc1sc(-c2ccccc2)nc1-c1ccccc1	0	0	0	0	?	?
CCC(=O)c1ccc(N2CCN(C(=O)c3ccccc3F)CC2)c(F)c1	14.1µM	0	-	0	0	-
CCN1CCCC1CN(Cc1cc2ccc(C)c(C)c2[nH]c1=O)C(=O)Nc1ccccc1OC (stereo not drawn)	12.6µM	0	0	0	0	0
COc1ccc(-c2csc(NC(=O)c3ccccc3NS(=O)(=O)c3ccc(C)cc3)n2)cc1	?	?	0	0[10 µM]	0	-
